# Bioassay records from PubChem BioAssay.
# Shown are actives, neighbours in structure and some others; about 19% of the full set was active somewhere.
# TDP1 block – blocks human tyrosyl-DNA phosphodiesterase 1 | recombinant TDP1, AlphaScreen DNA substrate cleavage | Potency, µM (titrated, usually from 130 µM), inactives show at the highest dose activity change, negative = inhibition, actives largely listed as inhibitors | hit rate 0.28% among 350,000 | AID 485290; also: potency is read from the fitted curve at half-maximal effect; nearly all actives have a fitted effect of over 40% in size
# Target sequence (Q9NUW8 whole entry, looked up): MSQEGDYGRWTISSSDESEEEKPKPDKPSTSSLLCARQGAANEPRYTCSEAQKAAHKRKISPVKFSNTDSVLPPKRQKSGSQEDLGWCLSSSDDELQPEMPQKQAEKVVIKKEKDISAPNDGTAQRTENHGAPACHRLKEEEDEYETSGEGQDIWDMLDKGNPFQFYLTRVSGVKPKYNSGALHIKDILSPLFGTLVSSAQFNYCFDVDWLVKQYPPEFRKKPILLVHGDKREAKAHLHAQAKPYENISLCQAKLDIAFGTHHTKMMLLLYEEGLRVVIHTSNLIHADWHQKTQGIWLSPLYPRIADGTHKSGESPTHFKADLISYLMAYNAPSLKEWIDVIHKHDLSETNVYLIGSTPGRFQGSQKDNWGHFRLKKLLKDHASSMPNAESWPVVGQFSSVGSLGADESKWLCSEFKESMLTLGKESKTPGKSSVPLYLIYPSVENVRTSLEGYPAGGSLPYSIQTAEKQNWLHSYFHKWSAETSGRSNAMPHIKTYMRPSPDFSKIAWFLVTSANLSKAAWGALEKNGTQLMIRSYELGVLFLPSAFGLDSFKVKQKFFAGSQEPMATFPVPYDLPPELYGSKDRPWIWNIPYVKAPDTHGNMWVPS
#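 Enzyme-compound mixtures sat 15 min at room temperature, followed by a 5 min reaction with 15 nM final substrate and 10 min with AlphaScreen beads. Recombinant human Tdp1 was used at 1 nM final.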
# ELG1 repair inh – ELG1-dependent DNA repair inhibition; HEK293T ELG1-luciferase reporter, luminescence, 16 h; DNA damage induced by 5-fluorouridine; Potency, µM (titrated, usually from 46.1 µM), for inactives: at the highest dose activity change, negative = inhibition, hits mostly inhibitors; hit rate 2.3% among 330,000; AID 504467; also: potency is read from the fitted curve at half-maximal effect; nearly all actives have a fitted effect of over 55% in size
#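 Overnight (16 hr) co-exposure of 2,000 cells/well to 5-fluorouridine and compound at 37 °C preceded detection. Luciferase was quantified via ONE-Glo luminescence; loss of signal denotes inhibition.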
# TDP1 cell noCPT – qHTS for Inhibitors of human tyrosyl-DNA phosphodiesterase 1 (TDP1): qHTS in cells in absence of CPT; AID 686978, 2013; Potency, µM (series often up to 46.2 µM), for inactives: at the highest dose activity change, negative = growth inhibition, actives largely listed as inhibitors; hit rate 15% among 420,000; DT40 Tdp1-/- hTDP1 cells, no CPT, ATP luminescence, 48 h; also: potency is read from the fitted curve at half-maximal effect; nearly all actives have a fitted effect of over 55% in size
#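 Chicken DT40 Tdp1-/- cells stably complemented with human TDP1 were seeded at 400 cells/well with DMSO in place of 20 nM camptothecin. After compound pinning, cells grew at least 48 hr at 37 °C; viability read by CellTiter-Glo luminescence.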
# IL-1B inflam inh – inflammasome signaling inhibition, IL-1 beta readout | THP-1 LPS/ATP IL-1B secretion, AlphaLISA, 16 h; active compounds read low | activity change, % at 57.5 µM | hit rate 4.7% among 360,000 | AID 743279; in the data active = activity change below about -50%; inconclusive = mostly about -30% to -49%
#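 THP-1 cells pretreated 1 hr with compounds (up to 57.5 uM final), then stimulated with LPS (250 ng/mL final) plus ATP (1.25 mM final); secreted IL-1B measured by AlphaLISA after 16 hr, decreased signal indicating inhibition.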
# TDP1 cell CPT – DT40-hTDP1 cell growth loss with CPT; hit rate 12% among 420,000; chicken DT40 Tdp1-/-;hTDP1 cells + 20 nM CPT, ATP luminescence, 48 h; Potency, µM (titrated, usually from 46.2 µM), for inactives: top-dose activity change, negative = growth inhibition, actives largely listed as inhibitors; AID 686979; also: potency is read from the fitted curve at half-maximal effect; nearly all actives have a fitted effect of over 55% in size
#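 Chicken DT40 Tdp1-/- cells stably complemented with human TDP1 were seeded at 400 cells/well in medium containing 20 nM camptothecin, exposed to pin-transferred compounds, and grown at 37 °C for at least 48 hr. Viability was read as ATP luminescence.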
# Giardia killer – Giardia lamblia killing. Giardia lamblia trophozoite viability. activity change, % at 7.66 µM, hits read low. hit rate 0.15% among 340,000; in the data active = activity change below about -80%; inconclusive = between about -30% and that limit;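 also: parasites exposed to compound for two days anaerobically before the ATP read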
#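 Viability, read as ATP luminescence: trophozoites at 100 cells/well, compound added, 48 hrs anaerobic at 37 deg C, then 15-30 min room-temperature development before reading.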
# * marks the source's active call; other numbers are inactive results; ? = inconclusive; . = no result shown; [ ] = remark or other dose. Unless noted, calls follow the shape of the dose curve; as a rule, active = well fitted curve in the direction sought with a large enough effect; inconclusive = small, poorly fitted or top-dose-only effect, or another doubt; inactive = no such curve, though single readings can be large; an effect the other way counts as inactive or inconclusive. % is scaled to controls: 0 for no effect and ±100 for the full control effect.
SMILES,TDP1 block,ELG1 repair inh,TDP1 cell noCPT,IL-1B inflam inh,TDP1 cell CPT,Giardia killer
Cc1nn2c(C)c(C(=O)N3CCN(c4ccc(Cl)cc4)CC3)cnc2c1-c1ccc(F)cc1,7%,.,-2%,.,2%,.
CCOc1ccc(NC(=O)c2oc3ccccc3c2NC(=O)C(C)Oc2ccccc2)cc1 (stereo unspecified),9%,.,21µM*,.,?,.
CCOC(=O)c1sc(=NC(=O)c2ccco2)n(C)c1C,0%,?,-15%,56,6%,-12
CNC(=O)C1CCC(Cn2c(=O)[nH]c3ccsc3c2=O)CC1 (stereo unspecified),-6%,.,1%,.,-2%,.
O=C(C1CCN(S(=O)(=O)c2cccc3cccnc23)CC1)N1CCN(c2ccccc2)CC1,4%,?,-26%,12,-29%,-5
CCc1ccc(NCc2cc3ccc(OC)cc3n(CC(=O)Nc3ccc(C)c(Cl)c3)c2=O)cc1,3%,.,.,.,.,.
COc1cc(Cl)cc(/C=N\NC(=O)c2ccc3c(c2)OCO3)c1O,.,.,-97%,104,?,.
C=C(C)[C@@H]1CCC2(C(=O)O)CC[C@]3(C)[C@H](CC[C@@H]4[C@@]5(C)CCC(=O)C(C)(C)[C@@H]5CC[C@]43C)[C@@H]12 (stereo partly specified),3%,0%,3.7µM*,54,2.9µM*,-5
Cc1ccc(-c2nc(-c3cc4cccc(OCc5cccc(F)c5)c4oc3=O)no2)cc1,2%,.,13µM*,.,15µM*,.
CN(Cc1cc2ccccc2[nH]c1=O)C(=O)c1cccs1,-1%,28%,-32%,-2,5%,4
Cc1nc(SC2CC(=O)N(c3ccccc3)C2=O)n[nH]1 (stereo unspecified),5%,1%,5.2µM*,-23,1.5µM*,-2
CCCSc1nc2c(c(=O)[nH]1)C(c1ccc(O)c(OCC)c1)CC(=O)N2 (stereo unspecified),-4%,.,-13%,.,-16%,.
COC(=O)c1ccc(CNC(=O)COC(=O)/C=C/c2cc(OC)c(OC)c(OC)c2)cc1,1%,-2%,-5%,20,-1%,9
O=C(Nc1ccc(Nc2ccncc2)cc1)c1ccc(Nc2ccnc3ccc([N+](=O)[O-])cc23)cc1,-12%,9%,2%,2,-1%,-8
Cc1ccc(-c2cc(-c3ccc(Cl)cc3)c(C#N)c(N)n2)o1,1%,-10%,9.2µM*,-6,6.5µM*,-4
CC(=NNC(=S)N1CCCCC1)c1ccccn1,.,.,0.0082µM*,-74*,0.026µM*,.
CC1(C)C(=O)N(CC(=O)Nc2ccc(Cl)cc2)c2ccccc21,10%,.,-3%,.,-5%,.
CN(C)CCC(=O)c1ccc(Cl)cc1,-2%,12%,4.6µM*,-5,2.6µM*,-7
COC(=O)CSc1nnc(-c2sc3ccccc3c2Cl)o1,-5%,8%,-3%,9,-3%,-11
NC(=O)CC(NC(=O)c1ccccc1)c1ccc(NC2CCC2)c([N+](=O)[O-])c1 (stereo unspecified),2%,-3%,?,-9,?,-7
O=c1c(Cl)c(Cl)cnn1Cc1nnc(-c2ccc(Cl)cc2)o1,5%,?,0.92µM*,-101*,0.82µM*,-1
Cc1ccc(N/N=C/c2ccc(N3CCOCC3)cc2)cc1C,11%,?,?,-11,23µM*,-5
COc1ccc(OCc2nc(C#N)c(NCc3ccccc3Cl)o2)cc1,6%,.,?,.,?,.
Cc1cccc(C(=O)Nc2ccc(S(=O)(=O)N3CCC(c4nc5ccccc5s4)CC3)cc2)c1,9%,.,?,.,-22%,.
CCc1nn(CCCC(=O)NCc2ccc(OC(C)C)cc2)c(=O)c2cc3occc3n12,3%,-16%,12µM*,-9,?,10
SMILES,TDP1 block,ELG1 repair inh,TDP1 cell noCPT,IL-1B inflam inh,TDP1 cell CPT,Giardia killer
Cc1ccc(NC(=O)CCCn2c(=O)c3cccn3c3cccnc32)c(C)c1,-8%,.,-6%,.,9%,.
CCOC(=O)C1=C(C)n2c(s/c(=C3\C(=O)Nc4ccccc43)c2=O)=NC1c1ccc(OC)cc1 (stereo unspecified),3%,-2%,21µM*,30,?,3
CCN(CC)C(=O)C1=C(C)N(Cc2ccccc2)C(=O)C(CC(=O)NCCc2ccccn2)C1 (stereo unspecified),.,.,-12%,8,-3%,.
Cc1ccc(S(=O)(=O)CC(O)COc2ccc(F)cc2Cl)c(C)c1 (stereo unspecified),3%,-12%,-14%,-145*,-9%,-6
COCCNC(=S)NNC(=O)c1cccs1,5%,7%,-10%,16,0%,-18
CCOc1ccccc1NC(=O)Cn1c(=O)n(Cc2ccco2)c(=O)c2cccnc21,2%,.,?,.,?,.
COc1cc(C)c(CN2CCC(Cc3ccccc3)CC2)cc1C,.,-9%,?,?,?,-19
Cc1cccc(NCc2ccc([N+](=O)[O-])s2)c1,.,?,-3%,-21,-1%,11
Cc1ccc(Nc2nc(N/N=C\c3ccc4c(c3)OCO4)nc(N3CCOCC3)n2)cc1,11%,?,9.2µM*,-28,8.2µM*,6
Cc1ncc2c(c1CNC(=O)c1cncs1)CCN(C(=O)c1ccsc1)C2,.,.,-1%,.,-9%,.
CC(C)c1nc(SCC(=O)Nc2nc3c(s2)CCCC3)c2ccccc2n1,3%,-3%,11µM*,-63*,18µM*,-14
Cc1ccc(C(=O)c2oc3ccccc3c2NC(=O)COc2ccc(C(C)C)cc2)cc1,3%,.,?,.,-22%,.
O=S(=O)(c1ccc(C2CCCCC2)cc1)N1CCCC1,-5%,-2%,?,-65*,?,9
Cn1c(N)c(C(=O)COC(=O)c2cc(C3CC3)nc3ccccc23)c(=O)n(C)c1=O,3%,?,18µM*,-4,13µM*,-10
NC(=O)[C@H]1CC2(CC(c3cccc(NC(=O)COc4ccc(Cl)cc4)c3)=NO2)CN1C(=O)C(c1ccccc1)c1ccccc1 (stereo partly specified),4%,?,13µM*,?,6.5µM*,14
CCCNC(=O)c1ccc(-c2nc3ccccc3s2)s1,-3%,?,10µM*,-10,?,?
CCCCOC(=O)c1ccc(NC(=O)COC(=O)C2CC2C)cc1 (stereo unspecified),.,.,?,17,-27%,.
COc1ccc(N2CCN(CCCNC(=O)c3sc4ncccc4c3-n3cccc3)CC2)cc1,8%,.,?,.,?,.
CCOC(=O)CC1(C)N(S(=O)(=O)c2ccc(C)cc2)c2ccccc2N1S(=O)(=O)c1ccc(C)cc1,.,.,15µM*,2,?,.
